This is an account of results in PubChem BioAssay (EPA / NIEHS).

The nature of test [1]: ATG_XTT_Cytotoxicity: Cytotoxicity Assessment in the Attagene TRANS-FACTORIAL HepG2 Assay (AID 2283584). The essentials:
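Viability endpoint from XTT after 24 h chemical exposure of reporter-transfected human HepG2 liver cells; signal loss fitted relative to DMSO negative control.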

Test [2] can be described thus: TOX21_p53_BLA_p2_viability: Viability Assessment in the Tox21 HCT-116 p53 Agonism Beta-lactamase Assay, Phase 2 (AID 2283591).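 Note: compound exposure lasted 16 h at 37 °C; actives lower the ATP signal meaning cytotoxicity.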 The essentials:
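HCT-116 p53-bla cells (4000/well) rested 5 h at 37C, then received compounds in DMSO (217-fold dilution) for 16 h at 37C, 5% CO2. After the CCF4 read, CellTiter-Glo was added; ATP luminescence was read after 30 min at room temperature.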

Test [3] is described as follows: TOX21_p53_BLA_p3_viability: Viability Assessment in the Tox21 HCT-116 p53 Agonism Beta-lactamase Assay, Phase 3 (AID 2283593).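 Note: cells exposed to compound for 16 h before reading.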 The essentials: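 HCT-116 cells (4000/well) rested 5 h at 37C, then got DMSO compounds by pin tool (217-fold dilution) for 16 h at 37C, 5% CO2. After the bla read, CellTiter-Glo was added and luminescence read at 30 min, room temperature.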

The target in test [4] is Cellular tumor antigen p53 (Homo sapiens) (UniProt P04637). In words: TOX21_p53_BLA_p3_ratio: Tox21 HCT-116 p53 Agonism Beta-lactamase Assay, Ratio, Phase 3 (AID 2283596). In short, it runs like this:
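Cells were seeded at 4000/well, rested 5 h at 37C, then dosed with DMSO compound solutions (217-fold dilution) for 16 h. CCF4-AM substrate was loaded for 2 h at room temperature, and the 460/530 nm emission ratio was fitted for gain of signal versus DMSO.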

Test [5] in a line: TOX21_p53_BLA_p4_viability: Viability Assessment in the Tox21 HCT-116 p53 Agonism Beta-lactamase Assay, Phase 4 (AID 2283597).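 Note: hits lower the luminescence signal meaning cytotoxicity.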 In short, it runs like this:
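Cytotoxicity as reduced cellular ATP (CellTiter-Glo luminescence, 30 min room temperature), measured in the same wells following the CCF4 FRET p53 reading. Human HCT-116 cells received compounds in DMSO (217-fold dilution) for 16 h.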

Test [6] addresses Cellular tumor antigen p53 (Homo sapiens) (UniProt P04637). In words: TOX21_p53_BLA_p5_ratio: Tox21 HCT-116 p53 Agonism Beta-lactamase Assay, Ratio, Phase 5 (AID 2283599). In short, it runs like this:
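HCT-116 cells carrying a p53-inducible beta-lactamase reporter were seeded at 4000 cells/well and dosed after 5 h with compound in DMSO (217-fold dilution). After 16 h at 37C, CCF4-AM substrate was added for 2 h, and the 460/530 nm emission ratio was scored as gain-of-signal versus DMSO.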

The nature of test [7]: TOX21_p53_BLA_p5_viability: Viability Assessment in the Tox21 HCT-116 p53 Agonism Beta-lactamase Assay, Phase 5 (AID 2283600). In short, it runs like this: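 Viability came from CellTiter-Glo ATP luminescence, read after 30 min at room temperature. Before this, HCT-116 p53-bla cells (4000/well) had 16 hours of compound exposure at 37C, with DMSO stocks diluted 217-fold on transfer.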

Test [8] addresses Cellular tumor antigen p53 (Homo sapiens) (UniProt P04637). Nature of the test: TOX21_p53_BLA_p4_ratio: Tox21 HCT-116 p53 Agonism Beta-lactamase Assay, Ratio, Phase 4 (AID 2283601). The essentials: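 HCT116 cells carrying an inducible beta-lactamase reporter were plated at 4000 cells/well, rested 5 h, then exposed to compounds in DMSO (217-fold dilution) for 16 h at 37C. CCF4-AM substrate was loaded 2 h at room temperature; 460/530 nm emission ratio scored gain-of-signal versus DMSO.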

The target is the same in test [9]. Nature of the test: TOX21_p53_BLA_p2_ratio: Tox21 HCT-116 p53 Agonism Beta-lactamase Assay, Ratio, Phase 2 (AID 2283592). In short, it runs like this:
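Read-out is the blue/green (460/530 nm, 405 nm excitation) ratio after 2 h CCF4-AM loading, fitted as gain versus DMSO. Compounds, pinned at 217-fold dilution from DMSO stocks, stayed 16 h on HCT-116 beta-lactamase reporter cells seeded 5 h earlier.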

SMILES strings stand for the structures. Values joined by “and” are separate entries in the source; they are usually repeats but may differ in a detail not shown here. Identical values can stand only once. Records with an inconclusive call do not appear. A structure can be active in one record and inactive in another. Active and inactive are the calls of the source. Rule for the calls: active = hit-call score of the fitted dose curve at least 0.9, where 1 is the maximum; inconclusive = response in the unintended direction; inactive = score below 0.9.

Sequence of Cellular tumor antigen p53 (Homo sapiens) (P04637 whole entry, looked up): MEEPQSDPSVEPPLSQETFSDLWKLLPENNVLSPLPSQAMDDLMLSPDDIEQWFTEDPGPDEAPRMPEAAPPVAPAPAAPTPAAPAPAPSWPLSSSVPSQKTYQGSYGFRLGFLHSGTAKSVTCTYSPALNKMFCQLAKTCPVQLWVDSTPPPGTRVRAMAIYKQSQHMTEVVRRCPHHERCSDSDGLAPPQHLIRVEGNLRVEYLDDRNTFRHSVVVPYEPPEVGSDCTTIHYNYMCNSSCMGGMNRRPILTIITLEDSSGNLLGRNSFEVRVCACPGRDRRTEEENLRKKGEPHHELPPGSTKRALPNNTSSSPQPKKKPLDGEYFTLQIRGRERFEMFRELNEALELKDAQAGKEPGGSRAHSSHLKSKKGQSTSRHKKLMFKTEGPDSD

On to `Nc1ccn([C@H]2CC[C@@H](CO)O2)c(=O)n1`, for which the result in test [1], in test [2], in test [3], in test [4], in [5] and in test [6] was inactive. Further, the compound was called inactive in test [7] and in test [8].

For `CCCCC/C=C\C=C\C(=O)OCC`, the outcome in test [1] and in test [4] was inactive. For the same compound, the AC50 in test [2] is 68.7 µM (active); in test [3] it was 49.1 µM (active); in test [5], 66.6 µM (active); in test [6], 73.4 µM (active); in test [7] it was 47.7 µM (active); in test [8] it was 89.9 µM (active).

Take `O=S(=O)(O)CCCN1CCOCC1`: the compound was called inactive in test [1], in test [2], in [5], in [6], in test [7] and in test [8].

For the compound `Cc1ccncc1`, the outcome in test [1], in [2], in test [4], in test [5], in test [6] and in [7] was inactive. Moreover, the result in [8] was inactive.

`OC[C@H]1O[C@@H](O[C@H]2[C@H](O)[C@@H](O)[C@H](O)O[C@@H]2CO)[C@H](O)[C@@H](O)[C@H]1O`: the call in test [1], in [2], in [9] and in [7] was inactive.

For the compound `CC(=O)CCC=C(C)CCC=C(C)C`, the call in [1], in test [2], in test [4], in [5], in test [6] and in [7] was inactive. For the same compound, the outcome in [8] was inactive.

As to `CC1COC(=O)O1` (configuration not stated), the compound was classed as inactive in [1], in [9], in [3] and in test [4].

Consider `Cc1cccc(O)c1`, for which the compound was classed as inactive in test [1], in test [2], in test [4], in test [5], in test [6] and in test [7].

As for `CCCCCCCCCCCCCCCCCC(=O)OCCCCCCCCCCCCCC(C)C`, the outcome in [1], in test [2], in test [9], in [5], in [6] and in test [7] was inactive.

As for `CCCCCCCCCC(=O)OCC`, the compound was called inactive in [1], in [2], in [9], in test [4], in test [6] and in test [7]. Besides, the outcome in test [8] was inactive.

With `[Cu+]`, the compound was classed as inactive in test [1], in test [2], in [5] and in [7].

Consider `CCCCCC(=O)O[C@]1(C(C)=O)CC[C@H]2[C@@H]3CCC4=CC(=O)CC[C@]4(C)[C@H]3CC[C@@]21C`, for which the compound was called inactive in test [1], in test [2], in test [4], in [5], in test [6] and in test [7]. In [8], the result was inactive.

As to `c1ccc2scnc2c1`, the compound was classed as inactive in test [1], in test [2], in [4], in [6], in test [7] and in test [8].

As for `C[C@H](CCC(=O)O)[C@H]1CC[C@H]2[C@@H]3CC[C@@H]4C[C@H](O)CC[C@]4(C)[C@H]3CC[C@]12C`, the compound was called inactive in test [1], in [4], in test [5], in [6] and in test [8]. Besides, the AC50 is 16.3 µM (active) and 14.2 µM (active) in [2]; 31.4 µM (active) and 30 µM (active) in [3]; 31.1 µM (active) in test [4]; 13.5 µM (active) in test [5]; 18.2 µM (active) in test [6]; 16.3 µM (active) in test [7].

Take `NC(N)=NC(N)=NCCc1ccccc1`: the result in [1], in test [9], in [3], in test [4], in test [5] and in test [6] was inactive. For the same compound, the call in test [7] and in test [8] was inactive. Besides, the AC50 in test [9] was 20.4 µM (active); in [4], 30.6 µM (active).

As to `C=C/C(C)=C/C/C=C(\C)CCC=C(C)C`, the result in test [1], in [2], in test [3], in [4] and in test [7] was inactive.

As for `C=CC(O)CCCCC` (configuration not stated), the result in test [1], in [2], in test [3], in test [5] and in test [7] was inactive.

Consider `CCOC(=O)C=Cc1ccccc1`, for which the result in test [1], in [2], in test [9], in test [4], in test [6] and in test [7] was inactive.

As to `CCCCCCCOC(C)=O`, the outcome in [1], in test [2], in [3], in test [5] and in test [8] was inactive.

As for `NC(=O)NC(N)=O`, the result in [1], in test [2], in [9], in test [4], in test [6] and in test [7] was inactive. For the same compound, the result in [8] was inactive.

As to `CCCCOCCOCCOCCO`, the compound was called inactive in test [1], in test [2], in test [4], in [5], in [6] and in [8].

In the case of `CCCCCc1cccc(=O)o1`, the result in test [1], in [2], in test [3], in [4], in test [5] and in test [6] was inactive. Moreover, the outcome in test [8] was inactive.

Regarding `O=C(O)C1=NN(c2ccc(S(=O)(=O)O)cc2)C(=O)C1`, the compound was called inactive in test [1], in test [2], in test [9], in test [4], in test [6] and in test [7]. The outcome in test [8] was inactive.

Turning to `CC(=O)c1ccc2ccccc2c1`, the outcome in test [1], in test [9], in test [5], in test [6], in [7] and in [8] was inactive.

As for `Cc1cc(O)c2c(c1)C(=O)c1cc(O)cc(O)c1C2=O`, the outcome in test [1], in test [6], in [7] and in test [8] was inactive. Also, the AC50 in test [9] was 6.55 µM (active) and 13.2 µM (active); in test [4], 12 µM (active) and 33.3 µM (active); in [6], 11.9 µM (active).

The term AC50 denotes the concentration giving half of the maximal activity seen.
